Hit rate of the full screen: of about 5,500 compounds, about 2,000 (36%) were called active. About 18% were inconclusive and are not listed. No stated cut-off is given here; in the data, active means normalized growth mostly below about 0.91 (no sharp cut-off); inconclusive means no clear call, values can overlap the other calls; inactive means mostly above about 0.92. This is one part of the list.
Test: chemical genetic growth profiling, strain panel (AID 1159580);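 further: tested at 20 µM; growth read once vehicle control cultures reached saturation at 30 °C; 1 = growth at the plate median or of vehicle wells; lower values mean less growth of the strain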
Conditions: S. cerevisiae deletion strains, growth OD
[1] = locus YAL040C, strain CLN3, active compounds read low
[2] = locus YCL061C, strain MRC1 (second series), active compounds read low
[3] = locus YDR363W, strain ESC2, active compounds read low
[4] = locus YER002W, strain NOP16, active compounds read low
[5] = locus YMR307W, strain GAS1, active compounds read low
[6] = locus YNL175C, strain NOP13, active compounds read low
[7] = locus YNL197C, strain WHI3, active compounds read low
[8] = locus YNL224C, strain SQS1, active compounds read low
[9] = locus YOR083W, strain WHI5 (second series), active compounds read low

Measured: normalized growth

COC(=O)C(C)(N)Cc1ccc(O)cc1 (stereo not drawn)
inactive: locus YAL013W, strain DEP1, active compounds read low 0.991 | [1] 0.987 | [2] 1.01 | [3] 0.966 | [4] 1.01 | locus YGR078C, strain PAC10, active compounds read low 0.976 | [5] 0.974 | locus YNL153C, strain GIM3, active compounds read low 1.03 | [6] 0.996 | [7] 0.99 | [8] 0.997 | [9] 1.01 | locus YPL055C, strain LGE1, active compounds read low 0.988 | locus YPL241C, strain CIN2, active compounds read low 1.01

C[C@@](Cc1ccc(O)c(O)c1)(NN)C(=O)O
inactive: [1] 1.01 | [2] 1 | [3] 1.02 | [4] 1.06 | [5] 0.997 | [6] 1.04 | [7] 0.993 | [8] 1.02 | [9] 0.978

C[C@](N)(Cc1ccc(O)cc1)C(=O)O
inactive: locus YAL021C, strain ccr4, active compounds read low 1 | locus YAL026C, strain drs2, active compounds read low 0.999 | locus YAL030W, strain snc1, active compounds read low 0.998 | locus YBL061C, strain skt5, active compounds read low 0.993 | locus YBR009C, strain hhf1, active compounds read low 0.993 | locus YBR023C, strain chs3, active compounds read low 0.996 | locus YBR171W, strain sec66, active compounds read low 0.998 | locus YBR231C, strain swc5, active compounds read low 1 | locus YBR279W, strain paf1, active compounds read low 1 | locus YCL011C, strain gbp2, active compounds read low 1 | locus YCL016C, strain dcc1, active compounds read low 0.986 | locus YCL061C, strain MRC1, active compounds read low 1 | locus YCL069W, strain vba3, active compounds read low 0.997 | locus YCR088W, strain abp1, active compounds read low 0.99 | locus YDL005C, strain med2, active compounds read low 0.989 | locus YDL040C, strain nat1, active compounds read low 0.991 | locus YDR001C, strain nth1, active compounds read low 0.986 | locus YDR069C, strain doa4, active compounds read low 1 | locus YDR137W, strain rgp1, active compounds read low 0.991 | locus YDR159W, strain sac3, active compounds read low 0.991 | locus YDR195W, strain ref2 0.971 | locus YDR297W, strain sur2, active compounds read low 0.996 | locus YDR334W, strain swr1, active compounds read low 0.997 | locus YDR335W, strain msn5, active compounds read low 0.995 | locus YDR392W, strain spt3, active compounds read low 0.923 | locus YEL003W, strain gim4, active compounds read low 1 | locus YEL037C, strain rad23, active compounds read low 0.999 | locus YEL061C, strain CIN8 (second series), active compounds read low 0.992 | locus YER015W, strain faa2, active compounds read low 1 | locus YER016W, strain bim1, active compounds read low 0.993 | locus YER111C, strain swi4, active compounds read low 1 | locus YER155C, strain BEM2 (second series), active compounds read low 0.983 | locus YFR010W, strain ubp6, active compounds read low 1 | locus YGL167C, strain pmr1, active compounds read low 0.994 | locus YGL173C, strain kem1, active compounds read low 1.01 | locus YGL227W, strain vid30, active compounds read low 0.992 | locus YGL240W, strain doc1, active compounds read low 1.01 | locus YGL253W, strain hxk2, active compounds read low 0.999 | locus YHR013C, strain ard1, active compounds read low 0.954 | locus YHR027C, strain rpn1, active compounds read low 0.997 | locus YHR030C, strain SLT2, active compounds read low 1.03 | locus YHR079C, strain IRE1, active compounds read low 1.04 | locus YHR142W, strain chs7, active compounds read low 1.01 | locus YJL092W, strain hpr5, active compounds read low 0.998 | locus YJL095W, strain BCK1 (second series), active compounds read low 0.997 | locus YJL095W, strain BCK1, active compounds read low 1.05 | locus YJL115W, strain asf1, active compounds read low 0.99 | locus YJL129C, strain trk1, active compounds read low 1.01 | locus YJL154C, strain vps35, active compounds read low 1 | locus YJL164C, strain tpk1, active compounds read low 0.999 | locus YJL166W, strain qcr8, active compounds read low 1 | locus YJL187C, strain SWE1, active compounds read low 0.999 | locus YJR066W, strain TOR1, active compounds read low 1.01 | locus YKL160W, strain elf1, active compounds read low 1.01 | locus YKR026C, strain gcn3, active compounds read low 0.98 | locus YKR091W, strain srl3, active compounds read low 0.992 | locus YLL001W, strain dnm1, active compounds read low 1.01 | locus YLL026W, active compounds read low 0.996 | locus YLL041C, strain sdh2, active compounds read low 0.997 | locus YLR027C, strain aat2, active compounds read low 1 | locus YLR113W, strain HOG1, active compounds read low 1.01 | locus YLR221C, strain rsa3, active compounds read low 0.997 | locus YLR258W, strain gsy2, active compounds read low 0.993 | locus YLR262C, strain YPT6 (second series), active compounds read low 1.01 | locus YLR320W, strain mms22, active compounds read low 1.01 | locus YLR342W, strain FKS1, active compounds read low 0.998 | locus YLR357W, strain rsc2, active compounds read low 0.982 | locus YLR370C, strain arc18, active compounds read low 1 | locus YLR384C, strain iki3, active compounds read low 0.994 | locus YML120C, strain ndi1, active compounds read low 1.03 | locus YMR058W, strain fet3, active compounds read low 1 | locus YMR125W, strain sto1, active compounds read low 0.995 | locus YMR129W, active compounds read low 0.986 | locus YMR205C, strain PFK2, active compounds read low 0.984 | locus YMR231W, strain pep5, active compounds read low 0.999 | locus YNL071W, strain lat1, active compounds read low 1.01 | locus YNL183C, strain NPR1, active compounds read low 1.02 | locus YNL209W, strain ssb2, active compounds read low 1.01 | locus YNL248C, strain rpa49, active compounds read low 1.02 | locus YNL322C, strain KRE1 (second series), active compounds read low 0.986 | locus YNR049C, strain mso1, active compounds read low 0.989 | locus YOR001W, strain rrp6, active compounds read low 1 | locus YOR070C, strain gyp1, active compounds read low 0.988 | locus YOR080W, strain dia2, active compounds read low 0.99 | locus YOR083W, strain WHI5, active compounds read low 1.01 | locus YOR106W, strain vam3, active compounds read low 1 | locus YOR231W, strain MKK1, active compounds read low 1.05 | locus YOR265W, strain rbl2, active compounds read low 0.999 | locus YOR270C, strain vph1, active compounds read low 1.01 | locus YOR290C, strain snf2, active compounds read low 0.926 | locus YPL051W, strain arl3, active compounds read low 1.01 | locus YPL078C, strain atp4, active compounds read low 1.01 | locus YPL106C, strain sse1, active compounds read low 0.993 | locus YPL240C, strain hsp82, active compounds read low 1.01 | locus YPL256C, strain CLN2, active compounds read low 1.05
